# PubChem BioAssay (NCATS)
# Results filed as inconclusive are left out. A number with no mark means an inactive call. Active and inactive are the calls of the source. Calls follow the shape of the dose curve; as a rule, active = well fitted curve in the direction sought with a large enough effect; inconclusive = small, poorly fitted or top-dose-only effect, or another doubt; inactive = no such curve, though single readings can be large; an effect the other way counts as inactive or inconclusive.
# Tests used:
# [1] = Quantitative High-Throughput drug screen in 47 multiple myeloma cell lines against the NCATS MIPE library collection: KMS21BM_JCRB cell viability assay (AID 1918974); details: ATP luminescence, 48 h; viability: at 45.8 µM unless noted
# How it was run: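 Viability readout: CellTiter-Glo luminescence following 5 min room-temperature incubation with reagent. Prior exposure: 48 h, 37C, humidified 5% CO2, 500 cells per well.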
# [2] = Quantitative High-Throughput drug screen in 47 multiple myeloma cell lines against the NCATS MIPE library collection: KMS26_JCRB cell viability assay (AID 1918975); also: nearly all actives have a fitted effect of over 45% in size
# How it was run: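 Inhibition of cell viability is measured here. Each line was plated at 500 cells per well, treated with MIPE 4.0 drugs, kept 48 hours at 37C, then assayed for ATP content by CellTiter-Glo luminescence.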
# [3] = Quantitative High-Throughput drug screen in 47 multiple myeloma cell lines against the NCATS MIPE library collection: MMM1_PLB cell viability assay (AID 1918976); also: nearly all actives have a fitted effect of over 35% in size
# How it was run: (§1)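 qHTS format: cells plated (500/well), pin-dosed with MIPE 4.0 compounds, kept 48 h at 37 °C. Readout was CellTiter-Glo luminescence, median RLU.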
# [4] = Quantitative High-Throughput drug screen in 47 multiple myeloma cell lines against the NCATS MIPE library collection: NCIH929_DSMZ cell viability assay (AID 1918978); also: nearly all actives have a fitted effect of over 35% in size
# How it was run: as §1
# [5] = Quantitative High-Throughput drug screen in 47 multiple myeloma cell lines against the NCATS MIPE library collection: OCIMY1_PLB cell viability assay (AID 1918979); also: nearly all actives have a fitted effect of over 35% in size; as to viability: series mostly up to about 46 µM
# How it was run: as §1
# [6] = Quantitative High-Throughput drug screen in 47 multiple myeloma cell lines against the NCATS MIPE library collection: MM1S_ATCC cell viability assay (AID 1918980); also: nearly all actives have a fitted effect of over 45% in size
# How it was run: as §1
# [7] = Quantitative High-Throughput drug screen in 47 multiple myeloma cell lines against the NCATS MIPE library collection: MM1R_ATCC cell viability assay (AID 1918981); also: nearly all actives have a fitted effect of over 35% in size
# How it was run: as §1
# [8] = Quantitative High-Throughput drug screen in 47 multiple myeloma cell lines against the NCATS MIPE library collection: KMS28PE_JCRB cell viability assay (AID 1918983); also: nearly all actives have a fitted effect of over 35% in size
# How it was run: as §1
# [9] = Quantitative High-Throughput drug screen in 47 multiple myeloma cell lines against the NCATS MIPE library collection: L363_DSMZ cell viability assay (AID 1918984); also: nearly all actives have a fitted effect of over 40% in size
# How it was run: as §1
# [10] = Quantitative High-Throughput drug screen in 47 multiple myeloma cell lines against the NCATS MIPE library collection: KMS34_JCRB cell viability assay (AID 1918985); also: nearly all actives have a fitted effect of over 40% in size
# How it was run: as §1
# [11] = Quantitative High-Throughput drug screen in 47 multiple myeloma cell lines against the NCATS MIPE library collection: OCIMY7_PLB cell viability assay (AID 1918987); also: nearly all actives have a fitted effect of over 65% in size
# How it was run: as §1
# [12] = Quantitative High-Throughput drug screen in 47 multiple myeloma cell lines against the NCATS MIPE library collection: OCIMY5_PLB cell viability assay (AID 1918988); also: nearly all actives have a fitted effect of over 65% in size
# How it was run: as §1
# [13] = Quantitative High-Throughput drug screen in 47 multiple myeloma cell lines against the NCATS MIPE library collection: OPM1_PLB cell viability assay (AID 1918989); also: nearly all actives have a fitted effect of over 40% in size
# How it was run: as §1
# [14] = Quantitative High-Throughput drug screen in 47 multiple myeloma cell lines against the NCATS MIPE library collection: SKMM1_PLB cell viability assay (AID 1919863); details: SKMM1 myeloma viability, CellTiter-Glo ATP, 48 h; viability: hits give low values; also: nearly all actives have a fitted effect of over 35% in size
# How it was run: as §1
# [15] = Quantitative High-Throughput drug screen in 47 multiple myeloma cell lines against the NCATS MIPE library collection: XG6_PLB cell viability assay (AID 1919865); also: nearly all actives have a fitted effect of over 40% in size
# How it was run: as §1
# [16] = Quantitative High-Throughput drug screen in 47 multiple myeloma cell lines against the NCATS MIPE library collection: XG1_PLB cell viability assay (AID 1919866); also: nearly all actives have a fitted effect of over 35% in size
# How it was run: as §1
# [17] = Quantitative High-Throughput drug screen in 47 multiple myeloma cell lines against the NCATS MIPE library collection: VP6_DJ cell viability assay (AID 1919867); also: nearly all actives have a fitted effect of over 40% in size
# How it was run: as §1
# [18] = Quantitative High-Throughput drug screen in 47 multiple myeloma cell lines against the NCATS MIPE library collection: LP1_DSMZ cell viability assay (AID 1918982); also: nearly all actives have a fitted effect of over 35% in size
# How it was run: as §1
# [19] = Quantitative High-Throughput drug screen in 47 multiple myeloma cell lines against the NCATS MIPE library collection: U266_ATCC cell viability assay (AID 1919864); also: nearly all actives have a fitted effect of over 35% in size
# How it was run: as §1
# [20] = Quantitative High-Throughput drug screen in 47 multiple myeloma cell lines against the NCATS MIPE library collection: MOLP8_DSMZ cell viability assay (AID 1918977); also: nearly all actives have a fitted effect of over 45% in size
# How it was run: as §1
# Potency is read from the fitted curve at half-maximal effect.
Compound,Potency [1],Potency [2],Potency [3],Potency [4],Potency [5],Potency [6],Potency [7],Potency [8],Potency [9],Potency [10],Potency [11],Potency [12],Potency [13],Potency [14],Potency [15],Potency [16],Potency [17],Potency [18],Potency [19],Potency [20]
CCC(=C(c1ccccc1)c1ccc(OCCN(C)C)cc1)c1ccccc1,18.7 µM (active),20.9 µM (active),23.5 µM (active),20.9 µM (active),inactive,29.6 µM (active),23.5 µM (active),18.7 µM (active),20.9 µM (active),inactive,20.9 µM (active),29.6 µM (active),20.9 µM (active),20.9 µM (active),20.9 µM (active),16.6 µM (active),20.9 µM (active),,,
COc1cc2ncn(-c3cc(OCc4ccccc4C(F)(F)F)c(C(N)=O)s3)c2cc1OC,1.32 µM (active),18.7 µM (active),20.9 µM (active),7.43 µM (active),,3.32 µM (active),18.7 µM (active),16.6 µM (active),,,0.332 µM (active),1.32 µM (active),0.743 µM (active),0.166 µM (active),1.66 µM (active),0.209 µM (active),18.7 µM (active),0.935 µM (active),18.7 µM (active),
CC(C)(C)OC(=O)Nc1ccc(-c2cc(C(=O)NCCCCCCC(=O)NO)no2)cc1,0.935 µM (active),3.72 µM (active),,1.66 µM (active),,2.35 µM (active),1.87 µM (active),2.35 µM (active),0.469 µM (active),2.35 µM (active),1.32 µM (active),1.87 µM (active),1.87 µM (active),2.09 µM (active),3.72 µM (active),1.87 µM (active),0.833 µM (active),,2.96 µM (active),
Cc1ccc2nc(NC(=O)CSc3nc4c(c(=O)n3-c3ccccc3)SCC4)sc2c1,11.8 µM (active),23.5 µM (active),,,,13.2 µM (active),16.6 µM (active),23.5 µM (active),11.8 µM (active),,,7.43 µM (active),16.6 µM (active),11.8 µM (active),14.8 µM (active),,9.35 µM (active),8.33 µM (active),20.9 µM (active),
Cn1cc(-c2ccncc2)c(-c2ccc(OCc3ccc4ccccc4n3)cc2)n1,3.32 µM (active),7.43 µM (active),2.96 µM (active),,16.6 µM (active),14.8 µM (active),10.5 µM (active),,2.64 µM (active),,10.5 µM (active),16.6 µM (active),10.5 µM (active),,5.9 µM (active),,5.26 µM (active),,18.7 µM (active),
CN(C)Cc1c(C(=O)NCCOc2ccc(C(=O)NO)cc2)oc2ccccc12,0.0469 µM (active),1.05 µM (active),0.59 µM (active),1.05 µM (active),1.66 µM (active),0.469 µM (active),0.469 µM (active),0.743 µM (active),0.332 µM (active),0.526 µM (active),0.59 µM (active),,0.469 µM (active),1.05 µM (active),2.96 µM (active),1.05 µM (active),0.148 µM (active),,1.18 µM (active),
COc1cc2c(cc1-c1c(C)noc1C)ncc1[nH]c(=O)n([C@H](C)c3ccccn3)c12,0.743 µM (active),0.0264 µM (active),7.43 µM (active),3.32 µM (active),,2.64 µM (active),3.32 µM (active),0.662 µM (active),,,18.7 µM (active),,1.48 µM (active),0.743 µM (active),5.26 µM (active),5.9 µM (active),0.833 µM (active),0.372 µM (active),18.7 µM (active),
COCCn1c2c([n+](Cc3cnccn3)c1C)C(=O)c1ccccc1C2=O,,0.0148 µM (active),0.0166 µM (active),0.0332 µM (active),0.0264 µM (active),0.0037 µM (active),0.0042 µM (active),0.0264 µM (active),,0.0053 µM (active),0.296 µM (active),0.0074 µM (active),0.0296 µM (active),0.0372 µM (active),0.0209 µM (active),0.0074 µM (active),0.0148 µM (active),0.0132 µM (active),0.0059 µM (active),0.0235 µM (active)
COc1cc(C(C)C)c2c(c1)S(=O)(=O)N(COc1cc(=O)n3cccc(OCCN4CCCCC4)c3n1)C2=O,18.7 µM (active),,,20.9 µM (active),inactive,11.8 µM (active),,,18.7 µM (active),,11.8 µM (active),,23.5 µM (active),,0.833 µM (active),2.09 µM (active),16.6 µM (active),,,
COc1cc2ncnc(Nc3ccc(F)c(Cl)c3)c2cc1NC(=O)C=CCN1CCCCC1,,18.7 µM (active),18.7 µM (active),4.69 µM (active),26.4 µM (active),13.2 µM (active),16.6 µM (active),23.5 µM (active),2.35 µM (active),26.4 µM (active),1.32 µM (active),16.6 µM (active),7.43 µM (active),20.9 µM (active),4.18 µM (active),,5.9 µM (active),,,18.7 µM (active)
